# About 83,000 compounds went through this panel and 20% of them were active in at least one assay; those are over-represented in the sample as a whole.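 Method: cells in 96-well plates; compound added at one concentration; 48 h incubation; percent growth measured; values under 10 scored active.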 Unmarked numbers belong to inactive results. Calls of active or inactive are those of the source.
# System: HL-60(TB) leukemia
# Test: NCI-60 one-dose screen, 48 h (100 = growth as untreated, 0 = no growth, -100 = all killed)
# Settings: 10 µM unless noted
row,Compound,growth
1,N#Cc1c(-c2ccccc2)c(C#N)c2c(C#N)c(N)nn2c1N,-17.2% (active)
2,C[C@@H]1CN(c2nc3c(cc2F)c(=O)c(C(=O)O)cn3C(C)(C)C)C[C@H](C)N1,97%
3,C#CC(F)(F)[C@]1(O)CC[C@H]2[C@@H]3CCC4=CC(=O)CCC4=C3[C@@H](c3ccc(C(C)=O)cc3)C[C@@]21C,-62.6% (active)
4,Cc1ccc(N=CNN=C(N)N)cc1,87.9%
